Many of the other results were omitted from the sample, so hits are more common in it than they were.
Pf Dd2 inh – qHTS Primary assay for Inhibitors of Plasmodium falciparum Dd2 growth in vitro; 120,000 tested, 4.3% active; P. falciparum Dd2 growth, SYBR Green, 72 h; AID 1347417, 2020; Potency, µM (titrated, usually from 28.9 µM), actives largely listed as inhibitors; active = well fitted inhibition curve with a large enough effect; also: nearly all actives have a fitted effect of over 65% in size
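Infected erythrocytes (Dd2, 0.3% parasitemia, 2.5% hematocrit final) are added to compound in RPMI-1640/Albumax II medium, grown 72 h at 37C in low oxygen, then lysed with saponin/Triton-X containing SYBR Green and read by fluorescence.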
Each line names hits and unclear results; the compound was inactive in the other large screens; ! = not confirmed by another sample.

CCN1CCNC(=O)C1CC(=O)N1CCn2nc(Cc3ccccc3)cc2C1 (stereo not given)	none
Oc1ccc(-c2nc(C3CC3)nc3c2CN(Cc2ccsc2)CC3)cc1	Pf Dd2 inh 7.1µM
COC[C@@H]1[C@H](C(=O)Nc2ccc(F)cc2F)CCC(=O)N1C	none
CCN(CC)c1cc(CCC(=O)NCCCN2CCN(C)CC2)ccn1	none
O=C(CC1CCCCC1)N1CCC2(CC1)NC(=O)N(c1ccc(F)cc1)N2	none
O=C(Nc1nccs1)c1ccc2c(c1)OCCN(c1cccc(OC(F)(F)F)c1)C2	none
Cc1cc(C)cc(-n2c(SCC(=O)Nc3ccc4c(c3)OCO4)nc3c([nH]c4ccccc43)c2=O)c1	none
CSc1cccc(NC(=O)COc2cccc(-c3nnc4n3CCCC4)c2)c1	Pf Dd2 inh 11µM
COc1ccc(N(Cc2cccs2)C(=O)c2ccco2)cc1	Pf Dd2 inh 10µM
CCOC(=O)C1(Cc2ccccc2C)CCCN(C(=O)c2csc(C)n2)C1 (stereo not given)	none
Cc1ccc(C)c(OCC(=O)c2ccc3c(c2)N(C(C)C(=O)NCC2CCCO2)C(=O)CO3)c1 (stereo not given)	none
Cc1cc(C)c(S(=O)(=O)NCCn2c(C)cnc2C2CC2)cc1C	Pf Dd2 inh 11µM
c1cnc2nc(-c3c[nH]c4ncccc34)[nH]c2c1	Pf Dd2 inh 25µM!
CC(=O)N1CCN(c2nc3ncccc3o2)CC1	none
CC(=O)N1CCCN(C(=O)CC(c2cccc(O)c2)c2cccc(Cl)c2)CC1 (stereo not given)	none
Cc1ccc(NC(=O)N(C)CC2CCOC2)cc1 (stereo not given)	none
COc1ccc(-c2coc3c2c(C)cc2oc(=O)c(C)c(C)c23)cc1	none
CCCNC(=O)C1COC2(CCC(C)CC2)N1C(=O)c1ccccc1Cl (stereo not given)	none
Cc1ccc(C(=O)N2CCc3nc(C4CC4)nc(-c4ccc(Cl)cc4)c3C2)cc1	none
CCOc1cc(C2c3c(oc4ccccc4c3=O)C(=O)N2c2ccccn2)ccc1O (stereo not given)	none
CCOC(=O)c1c(C)oc2nc(C)nc(NCc3ccc(Cl)cc3)c12	none
Cc1cnc(-c2ccccc2)n1CCNC(=O)c1cccn1C	none
CN1C(=O)CC(C(=O)O)C12CCN(Cc1nn(C)c3cccc(Cl)c13)CC2 (stereo not given)	none
Cc1ccccc1CN1C(=O)c2ccccc2Sc2ccc(C(=O)O)cc21	none
CCN(CC)C(=O)[C@@H]1CCC[C@@H](NC(=O)C2CCOCC2)CN(C)C(=O)C1	none
Cc1ccc(SCC(=O)Nc2ccc3oc(-c4cccc(C)c4)nc3c2)cc1	none
O=C(CCc1conc1-c1cccc(F)c1)NC1CCCCCC1	none
COc1ccc(-c2cc3c(ccn3C)c(C(=O)NCCC(N)=O)n2)cc1OC	none
COc1cc(F)ccc1-c1cc2c(ccn2C)c(C(=O)NCc2cccnc2)n1	none
CC1(C(=O)O)CCN(C(=O)c2cccc(Cl)c2)CC1	none
CCC(=O)N1CC(C(N)=O)C2(CCOCC2)C1 (stereo not given)	none
O=C(NC1CC1)C1(CCO)CC12CCOCC2 (stereo not given)	none
COc1ccc(-c2c3c(=O)n(C)c(=O)n(C)c3c3c(-c4cccc(C)c4)nc4ccccc4n23)cc1	none
O=C(CC1CCOCC1)NCc1ccc(F)cc1	none
C=CCN1CCN(C(=O)CCC[C@@H]2[C@H]3CCCN4CCC[C@@H](CN2Cc2ccccc2)[C@@H]34)CC1	none
CCc1cccc(NC(=O)c2oc3ccc4c(c3c2C)C(=O)CC(C)(C)O4)c1	Pf Dd2 inh 10µM
CS(=O)(=O)N1CCOC(Cn2ccnc2-c2ccc(CO)o2)C1 (stereo not given)	none
COc1ccc(CN2CC(Oc3ccc(F)cc3F)C2)cc1	none
COc1ccc(-c2cc(N3CCCC(NC(=O)c4ccc5[nH]ccc5c4)C3)n[nH]2)cc1 (stereo not given)	Pf Dd2 inh 10µM
CCC1=C(C(=O)OC)C(c2ccccc2C)N2C(CC(=O)N3CCCC3)=CSC2=N1 (stereo not given)	none
Cc1cccc(CNC(=O)CN2CC(C)Sc3ccccc32)c1 (stereo not given)	none
CN1[C@@H](CCC(=O)N2CCOCC2)CNC(=O)[C@@H]2[C@H]1CCN2Cc1cccs1	none
Cc1nn2c(c1-c1ccccc1C(C)C)N(Cc1ccc3c(c1)CCO3)CCC2	Pf Dd2 inh 7.08µM
Cc1cccc(C(=O)Nc2ccc3ncnc(N4CCCCC4)c3c2)c1	none
O=C(Nc1cnc(-c2cccc(Cl)c2)nc1)c1ccc(F)cc1Cl	none
CCOC(=O)C1=C(C)N=C2SC=C(CC(=O)N3CCCC3)N2C1c1ccc(Cl)cc1 (stereo not given)	none
COc1ccc(CC(=O)N2CCC(Cc3nc(-c4ccc(OC)cc4)no3)CC2)cc1	none
CC(C)C[C@@H]1N[C@H](C(=O)NC2CCC2)Cc2cn(Cc3ccncc3)c3cccc1c23	none
CCOC(=O)c1ccc(N2C(=O)Cc3cc(OCC)c(OCC)cc3C2c2ccccc2)cc1 (stereo not given)	none
COc1cccc(NC(=O)c2sc3nc(C)c(C(=O)Nc4ccc(C)cc4C)c(-c4sccc4C)c3c2N)c1	Pf Dd2 inh 2.24µM
O=C(c1ccsc1)N1CCC2(CC1)CC(N(Cc1ccc(F)cc1)C1CC1)CCO2 (stereo not given)	Pf Dd2 inh 8.91µM
Cn1c(Cn2cccn2)nnc1C1CCCN(C(=O)CCn2cnnn2)C1 (stereo not given)	none
Cc1ccc(C)c(NC(=O)N2CCCC2c2nncn2-c2ccccc2)c1 (stereo not given)	none
CCN(CC)C(=O)c1cc2c(s1)CCC(C(=O)Nc1ccc(OC)c(F)c1)C2 (stereo not given)	none
COc1ccc(C2CC(=O)c3c([nH]c(C(=O)OC4CCCCCC4)c3C)C2)cc1OC (stereo not given)	Pf Dd2 inh 10µM
O=C1CC2CCN(C(=O)Cc3ccccc3)CC2CCN1 (stereo not given)	none
N#Cc1cccc(CN[C@@H]2CO[C@H](CNC(=O)c3ccncc3)[C@H]2O)c1	none
COc1ccc(NC(=O)c2ccc3c(c2)OCCN(c2ccccc2)C3)cn1	none
CC1(C)[C@H](Cc2cc(-c3ccc(F)cc3)on2)C[C@@H]1NCc1cccnc1	Pf Dd2 inh 7.9µM
Cc1oc(-c2cccc(Cl)c2)nc1CN1CCC(C(=O)NCCCN2CCN(c3ccccc3F)CC2)CC1	none
CCOCc1nc(C2CCCN(C(=O)c3ccccc3C)C2)no1 (stereo not given)	none
Cc1ccc(C(=O)NCc2nnc3c(-c4nc(C5CC5)no4)cccn23)cc1C	none
O=C(Nc1ccc2c(N3CCCC3)ncnc2c1)c1ccc(Cl)cc1	Pf Dd2 inh 2.8µM
COc1cccc(NC(=O)N2CC(C(=O)N(C)C)C3(CCOCC3)C2)c1 (stereo not given)	none
Cc1ccc(C2Cn3nnc(C(=O)N4CCC(C(=O)Nc5ccc(F)c(Cl)c5)CC4)c3CO2)cc1 (stereo not given)	none
O=C(Nc1cccnc1)[C@@H]1C[C@@H](c2ccc(F)cc2)N(Cc2ccccc2)C1	Pf Dd2 inh 7.08µM
O=S(=O)(Nc1nc2n(n1)C(c1ccc(F)cc1)C=C(c1ccccc1)N2)c1ccc(Cl)cc1 (stereo not given)	none
Cc1cc(C(=O)N2CCC(C3CCN(S(C)(=O)=O)CC3)C2)nn1C (stereo not given)	none
CN1CCN(C(=O)Cc2c[nH]c3ncc(-c4cccc(OC(F)(F)F)c4)cc23)CC1	none
COC(=O)c1ccccc1NC(=O)Cc1noc2ccc(C)cc12	none
